Screens from PubChem.
MazEF act – increases E. coli MazEF RNase cleavage of RNA; AID 504720; P0AE70; FAM/BHQ RNA-DNA oligo cleavage fluorescence, 5 h; 0.32% of 350,000 active; activation, % at 20 µM; in the data active means activation above about 50%
Target sequence (P0AE70 whole entry, looked up): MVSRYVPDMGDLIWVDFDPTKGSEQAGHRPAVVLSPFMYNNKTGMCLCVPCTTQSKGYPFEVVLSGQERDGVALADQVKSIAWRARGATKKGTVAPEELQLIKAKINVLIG
CCHFV vOTU inh – CCHFV vOTU protease inhibition | Pep-AMC fluorescence | AID 651958 | inhibition, % at 11.5 µM | 0.55% of 370,000 active; in the data active means inhibition above about 30%; further: 0% = vehicle wells with enzyme and 100% = no enzyme wells
Mtb FBA inh – Mtb fructose-bisphosphate aldolase inhibition; P9WQA3; inhibition, % at 1 µM; purified M. tuberculosis FBA, fluorescence read-out; 2.3% of 360,000 active;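 further: 0% = vehicle and 100% = reference inhibitor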
Target sequence (P9WQA3 whole entry, looked up): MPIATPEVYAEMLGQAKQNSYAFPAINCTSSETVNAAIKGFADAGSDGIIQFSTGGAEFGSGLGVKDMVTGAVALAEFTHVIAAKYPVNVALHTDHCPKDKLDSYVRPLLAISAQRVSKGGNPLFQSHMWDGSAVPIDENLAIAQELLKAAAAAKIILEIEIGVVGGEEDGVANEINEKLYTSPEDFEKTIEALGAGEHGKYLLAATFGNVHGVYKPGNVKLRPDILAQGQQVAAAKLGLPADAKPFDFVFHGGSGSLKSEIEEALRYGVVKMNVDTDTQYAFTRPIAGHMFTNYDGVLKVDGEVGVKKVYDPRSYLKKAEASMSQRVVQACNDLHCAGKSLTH
Mtb betalactam – beta-lactam sensitization of Mtb H37Rv. AID 434955. 0.27% of 330,000 active. M. tuberculosis H37Rv growth with meropenem, percent inhibition. inhibition, % at 25 µM; call rule not given here;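 further: growth measured after seven days incubation then overnight dye step; 0% = bacteria only wells and 100% = bacteria with antibiotic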
GDH-TPI counter-1 – GDH-TPI coupled enzyme inhibition counter-screen | 1.2% of 360,000 active | inhibition, % at 4.8 µM | AID 588335 | GDH-TPI coupled enzyme counterscreen, NADH absorbance; in the data active means inhibition above about 30%;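 further: 0% = DMSO wells and 100% = wells lacking the enzyme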
Mtb FBA confirm – confirmation of M. tuberculosis fructose-bisphosphate aldolase inhibitors. inhibition, % at 1 µM. shares compounds with Mtb FBA inh. 78% of 5,600 active. purified M. tuberculosis FBA, fluorescence read-out;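 further: 0% = vehicle wells and 100% = reference inhibitor wells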
GDH-TPI counter-2 – counter-screen for M. tuberculosis FBA inhibitors: GDH-TPI coupled enzyme inhibition. shares compounds with Mtb FBA inh. GDH-TPI coupled enzyme counterscreen, fluorescence. inhibition, % at 1 µM. 81% of 5,600 active. AID 652141; in the data active means inhibition above about 10%
The depositor's hits bear a star; x = no result given; + = active, no number. Shown are actives, neighbours in structure and some others; about 4% of the full set was active somewhere. Unless noted, no stated cut-off is given here; in the data, active means inhibition above about 27%; inactive means the rest.

SMILES	MazEF act	CCHFV vOTU inh	Mtb FBA inh	Mtb betalactam	GDH-TPI counter-1	Mtb FBA confirm	GDH-TPI counter-2
COc1cccc(/C=C2\CC3(OC(=O)c4ccc(F)cc4)CCCN2C3)c1 (stereo not given)	x	6.2	x	x	x	x	x
CC(=O)Nc1cccc(-c2cc(C(C)=O)c3n(c2=O)CCC3)c1	x	7.3	x	x	x	x	x
O=C(NC1CC1)c1cccc(Nc2ccc(-c3ccc4c(c3)OCCO4)nn2)c1	-2.2	0.1	2.5	84.6	-2.5	x	x
Cc1c(C(=O)O)c(=O)n(-c2ccccc2)n1-c1ccccc1	-2.0	-8.2	1.8	-2.7	3.3	x	x
Cc1c(C)c2ccc(OCC(=O)N3CCN(c4ccc(F)cc4)CC3)c(C)c2oc1=O	1.0	4.1	-5.5	11.9	5.6	x	x
CCCC(=O)Nc1ccc2c(c1)C(=O)N(CCC(=O)O)C2=O	-4.2	-62.4	41.3*	-2.5	14.0	116.5*	89.4*
CCCCn1c(-c2ccc(F)c(F)c2)nc2cc3[nH]c(=O)c(C(C)C)nc3cc21	-5.0	11.8	51.9*	56.8	17.0	113.3*	92.1*
COc1ccc(-c2nnc(-c3ccccc3)o2)cc1OC	7.0	-14.2	30.8*	-2.3	1.4	148.6*	106.9*
NC(=O)CC(NC(=O)c1ccc(Br)cc1)c1ccc(NCc2ccc(F)cc2)c([N+](=O)[O-])c1 (stereo not given)	2.6	-0.9	-1.5	-12.8	4.2	x	x
CCCCOCCCNC(=O)C[C@H]1C[C@@]2(C(=O)OCC)CCCC3=C2N(CCC3)C1=O	x	5.1	x	x	x	x	x
CNC(=O)c1ccc(S(=O)(=O)c2ccc(Cl)cc2)c(NC(C)=O)c1	5.8	-10.8	-0.4	-3.3	2.1	x	x
O=C(NCC1CCCO1)c1onc(CSc2ccc(F)c(F)c2)c1C(=O)O (stereo not given)	9.4	1.0	45.2*	-5.2	-6.0	92.4*	61.1*
CCCn1nc2cc(C(=O)NCc3ccc(C)cc3)ccc2c1OCC	8.3	-35.3	52.0*	3.0	1.4	85.6*	62.9*
CC(=O)Nc1cnc(/C=C\CCCO)cn1	x	-20.0	31.6*	x	14.2	0.6	-4.0
COc1ccc2c(C)cc3n[nH]c(=S)n3c2c1	-6.4	-3.8	37.4*	-3.8	27.7	32.9*	21.5*
OCCNc1nc(N2CCN(c3ccccc3)CC2)nc2ccccc12	13.3	-6.3	107.1*	0.2	12.8	+	177.2*
CC(C)N1CCN(Cc2cc(F)ccc2-n2cccn2)CC1CCO (stereo not given)	6.0	10.7	37.5*	3.5	-3.8	105.7*	81.7*
CC1(C)Cc2nc(NC3CCCCC3)c(C#N)cc2CO1	-3.3	-23.8	35.8*	5.2	11.0	127.4*	110.6*
Cn1c(-c2ccccc2O)cc2ccccc21	6.8	5.7	31.7*	6.2	-4.0	139.8*	118.6*
O=C(N/N=C/c1c[nH]c2ccccc12)c1cccc(O)c1	8.1	2.5	-2.5	1.2	5.9	x	x
COc1ccc(-c2nc3ccccn3c2NCc2ccc3c(c2)OCO3)cc1	0.3	-23.5	11.9	-0.7	4.4	x	x
COc1ccc2oc(=O)c(C(=O)N3CCN(C(=O)c4ccccc4)CC3)cc2c1	5.3	-50.6	27.3*	-5.5	1.5	118.7*	92.2*
COc1cccc(S(=O)(=O)Nc2ccc(C(O)(C(F)(F)F)C(F)(F)F)cc2)c1	x	20.1	-3.0	x	-9.3	x	x
Cc1cccc(-c2nc3ccc(C(=O)N4CCC5(CC4)OCCO5)cc3nc2-c2cccc(C)c2)c1	16.0	-37.0	42.5*	72.3	16.2	117.2*	78.6*
COC(=O)N1C[C@H](OCc2ccccc2)[C@H]2C[C@@H]1c1ccccc1O2	x	14.0	x	x	x	x	x
SMILES	MazEF act	CCHFV vOTU inh	Mtb FBA inh	Mtb betalactam	GDH-TPI counter-1	Mtb FBA confirm	GDH-TPI counter-2
CC(=O)C1=C(C)N(Cc2ccc(F)cc2)C(=S)NC1c1ccc(Cl)cc1 (stereo not given)	x	8.7	x	x	x	x	x
CCCCc1c(-c2ccccc2OC)ncn1Cc1cccc(F)c1F	x	14.0	x	x	x	x	x
Nc1nc(Cl)nc2c1ncn2[C@@H]1O[C@H](CO)[C@@H](O)[C@@H]1F	x	-10.2	x	x	x	x	x
Cc1ccc(NC(=O)N2CCC(N(C)CCC(C)C)CC2)cc1F	x	-5.6	x	x	x	x	x
COc1ccc(NC(=O)Cn2nnc(C(=O)Nc3ccc(F)c(Cl)c3)c2N)cc1	-45.9	7.3	3.5	-9.5	10.6	x	x
Cc1ccc(-c2cc(-c3ccccc3)c(C#N)c(N)n2)o1	11.4	-73.8	28.5*	-3.8	8.9	148.4*	125.3*
Cc1nc2c(-c3ccc(Cl)cc3)c(C)[nH]n2c(=O)c1Cc1ccccc1	-19.1	-4.4	39.0*	98.7	-1.6	2.2	2.6
O=S1(=O)CC2c3ccccc3CCN2CN1Cc1ccc(F)cc1 (stereo not given)	x	3.2	x	x	x	x	x
Cc1ccc(C(=O)OCC(=O)NCC2CCCO2)c(C)c1 (stereo not given)	7.5	-6.1	0.7	3.3	0.0	x	x
COc1cc(N=Cc2c(CO)cnc(C)c2O)cc(OC)c1OC	7.0	-23.1	81.8*	8.1	5.2	62.8*	62.9*
c1ccc(Nc2c(-c3ccco3)nc3ccccn23)cc1	0.3	-81.0	110.7*	1.6	12.3	99.4*	71.0*
C=CCN1C(=O)[C@H](CC(=O)NCC2CCCCC2)[C@@]2(C(=O)OCC)CCCC=C12	x	11.1	x	x	x	x	x
CN(C)/C=N/c1nc2nccc(-c3ccc(F)cc3)n2n1	4.6	-85.7	87.7*	-9.6	0.6	62.5*	56.0*
CC(C)C(c1nnnn1C1CCCCC1)N1CCc2ccccc2C1 (stereo not given)	2.0	6.9	3.3	9.8	3.7	x	x
CCOCCCNC(=O)C(NC(=O)c1ccccc1O)c1ccc(C)cc1 (stereo not given)	6.4	-22.6	41.7*	-4.2	4.2	+	168.7*
Cc1cc(/C=N\NC(=O)CC(=O)NC2CCCCC2)c(C)n1-c1cccc(Cl)c1Cl	-1.9	7.5	6.8	6.5	10.2	x	x
COc1ccccc1-c1nnc(Nc2nc3c(OC)cccc3s2)o1	10.9	-1.4	33.2*	8.2	42.9*	39.9*	41.4*
CNC(=O)Oc1ccc(-c2cn3cc(C)ccc3n2)cc1	-10.1	-19.4	46.7*	7.9	13.2	38.4*	34.2*
COc1ccccc1-c1cc2ccccc2[nH]1	3.3	-22.8	89.7*	7.2	12.3	48.9*	26.6*
Cc1nc2ccccc2c(=O)n1CCCN1CCOCC1	5.1	-10.0	0.3	-9.2	-4.1	x	x
Cc1ccc(-n2c(=O)c(C#N)cc3c(=O)n4cccc(C)c4nc32)cc1	21.3	-45.4	62.5*	-6.8	-0.6	137.6*	84.0*
